GPR151 activ: activators of human GPR151, primary screen, cell-based, PathHunter beta-arrestin, luminescence. G-protein coupled receptor 151 (Homo sapiens), Q8TDV0. PathHunter beta-arrestin GPR151 cells. activation, % at 11.2 µM. 650,000 compounds, 1% hits. AID 1508602, 2020; in the data active = activation above about 4.9%
MITF primary: MITF inhibitors, primary screen, biochemical, AlphaScreen, human. Microphthalmia-associated transcription factor (Homo sapiens), O75030. inhibition, % at 2.6 µM. AID 1259374, 2018. AlphaScreen MITF homodimerization, bead proximity signal. 650,000 compounds, 0.91% hits; in the data active = inhibition above about 50%
TEAD-YAP inh: TEAD-YAP interaction inhibition, primary screen, TEAD-YAP interaction inhibitor project, luminescence, HEK-TIYL cells; AID 1259422, 2018; inhibition, % at 9.12 µM; 640,000 compounds, 1.4% hits; TEAD-Gal4/YAP UAS-luciferase luminescence; in the data active = inhibition above about 32%
FBW7 activator: FBW7 E3 ligase activators, primary screen, biochemical, AlphaScreen, human | F-box/WD repeat-containing protein 7 (Homo sapiens), Q969H0 | normalized activity (activation), % at 26.1 µM | AID 1259310, 2017 | AlphaScreen FBW7–phospho-cyclin E peptide binding, activator screen | 650,000 compounds, 0.13% hits; in the data active = normalized activity above about 1.9%;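 also: purified mutant Fbw7 with reduced substrate affinity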
Of the large screens only hits and unclear results are named; the others gave an inactive call. Most compounds without a hit are left out; they make up all but 3.5% or so of the library.

COc1ccc(C(=O)Nc2ccc(C(N)=O)cc2)cc1[N+](=O)[O-]	none
CCOC(=O)c1ccc2c(c1)sc1nc(-c3ccccc3)cn12	TEAD-YAP inh 54
CC1=C(C(N)=O)C(c2cccc(Cl)c2Cl)n2ncnc2N1 (stereo not given)	none
COc1ccc(C2NC(=S)NC(C)=C2C(N)=O)cc1C (stereo not given)	none
O=C1NC2(CCN(C(=O)c3cccc4cccnc34)CC2)Oc2ccccc21	FBW7 activator 22.6
CCN(CC)c1ccc(-c2c3cc(O)c(=O)cc-3oc3cc(O)c(O)cc23)cc1	MITF primary 109.9
COc1ccc(C(=O)Nc2cccc(OC(=O)c3ccc(C)c(S(=O)(=O)N4CCOCC4)c3)c2)cc1	TEAD-YAP inh 66
COc1ccc(C(=O)Nn2c(SCc3cccc(F)c3)nc3ccccc3c2=O)cc1	TEAD-YAP inh 77
Cc1cc(C)cc(NC(=O)Cn2ncc3c2-c2ccccc2OC3)c1	none
C=CCn1c(=NC(=O)c2ccc([N+](=O)[O-])o2)sc2cc(S(N)(=O)=O)ccc21	none
N/C(CC(=O)Nc1cccc(C(F)(F)F)c1)=N\O	none
O=C1CCCN1CCn1cnc2c(Nc3ccc(N4CCOCC4)cc3)nc(N3CCN(c4ccccn4)CC3)nc21	none
O=c1c(CN2CCSCC2)coc2ccccc12	none
Cc1cnc(Nc2cccc(N(C)C)c2)nc1Nc1ccc2c(c1)OCO2	TEAD-YAP inh 40
COc1ccc(-c2noc(CN(Cc3ccccn3)CC3CCCO3)n2)c(OC)c1OC (stereo not given)	TEAD-YAP inh 39
COc1cc(NC(=O)c2cccc(-c3cccc(N)c3)n2)cc(OC)c1OC	TEAD-YAP inh 34
c1ccc2oc(-c3ccc(-c4nc5ccccc5o4)cc3)nc2c1	none
CC(C)n1cnc2c(NCc3nc4ccccc4[nH]3)nc(Nc3ccccn3)nc21	TEAD-YAP inh 85.0
Cc1ccc(N(CC(O)CN(Cc2ccccc2)Cc2ccccc2)S(=O)(=O)c2ccccc2)cc1 (stereo not given)	none
COc1ccc(OC)c(Nc2ncnc(N)c2[N+](=O)[O-])c1	none
COc1ccc(NC(=S)NNc2ccc(C(=O)O)cc2)cc1	TEAD-YAP inh 40
NNC(=O)/C(=C/c1ccc([N+](=O)[O-])cc1)NC(=O)c1ccco1	TEAD-YAP inh 50
O=C(NC1CC1)c1ccc(-c2nc(NCCN3CCOCC3)c3ncn(-c4ccsc4)c3n2)cc1	TEAD-YAP inh 37
C=C1C(c2ccc(C)cc2)=CCc2cc(C)cc(C)c21	TEAD-YAP inh 54
CN(C)c1ccc(C(=O)Nc2sc3c(c2C(N)=O)CCN(Cc2ccccc2)C3)cc1	none
COc1ccc(-c2c(C#N)c(N)n3c(nc4ccccc43)c2C#N)cc1OC	none
CC(C)[C@@H](CO)Nc1ccc2ncc(-c3ccc(CO)cc3)n2n1	TEAD-YAP inh 43
O=C(COc1ccc2c(c1)CCC2)Nc1nccs1	TEAD-YAP inh 74
O=C(NCc1ccccn1)C(=O)NCC(c1cccnc1)N1CCN(c2ccccc2)CC1 (stereo not given)	none
O=C1N[C@@H](Cc2c[nH]c3ccccc23)C(=O)N2CCN(C(=O)c3ccc4ccccc4c3)C[C@H]12	none
Nc1c(C(=O)NCc2ccccc2)nnn1Cc1cccc(C(F)(F)F)c1	TEAD-YAP inh 48.4
O=C(CCl)Nc1ccc(CN2CCCCC2)cc1	none
Nc1ccc(-c2cnc3c(Nc4ccc5[nH]ccc5c4)nccn23)cc1	TEAD-YAP inh 69
COc1cc(Nc2nc(NCc3cccnc3)c3ncn(-c4ccccc4)c3n2)cc(OC)c1OC	none
O=C(Nc1cc(Cl)ccc1[N+](=O)[O-])c1cnc2n(c1=O)CCS2	none
Cc1cc(C(=O)N/N=C/c2ccc(O)c(O)c2O)c(C)n1-c1ccccc1	none
FC(F)(F)C1=Nc2cc(Cl)c(Cl)cc2N=C(c2cccs2)C1	TEAD-YAP inh 37
C#CCOc1ccc(Cl)cc1C1C2=C(CC(C)(C)CC2=O)N(CC(=O)O)C2=C1C(=O)CC(C)(C)C2	none
CC(C)c1ccc2oc(-c3ccc(Cl)c(NC(=O)Cc4ccccc4)c3)nc2c1	TEAD-YAP inh 61
O=C(CCCOc1ccc(Cl)cc1)Nc1ccc(S(=O)(=O)Nc2ncccn2)cc1	none
COc1ccc(-c2cnc3ccc(NC4CCOCC4)nn23)cc1OC	none
CCc1ccccc1-n1c(C)c(C)n2c3c(=O)n(CC(N)=O)c(=O)n(C)c3nc12	none
O=C1C(NC2CCCC2)=C(N2CCOCC2)C(=O)c2ccccc21	TEAD-YAP inh 79
Cc1cc(C(=O)OCC(=O)N(C)C)ccc1[N+](=O)[O-]	none
CCN(CC)c1ccc2c(c1)OC(N)=C(C#N)C2c1cccnc1 (stereo not given)	TEAD-YAP inh 54
CC(C)c1ccc(NC(=O)CSc2nc3[nH]ncc3c(=O)n2-c2ccccc2)cc1	TEAD-YAP inh 39

Screening data: PubChem BioAssay, The Scripps Research Institute Molecular Screening Center
